Inconclusive results are not listed. Unmarked numbers belong to inactive results. Activity calls are given as the source filed them. Unless noted, calls follow the shape of the full dose curve.
Assay: qHTS assay for small molecules that induce genotoxicity in human embryonic kidney cells expressing luciferase-tagged ATAD5 (AID 651632; active = well fitted activation curve with a large enough effect in the repeat runs; also: nearly all actives have a fitted effect of over 15% in size)
Settings: HEK293T ATAD5-luciferase induction, 16 h; series mostly up to 83.3 µM; activation: at the top concentration
In short: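 DMSO vehicle served as the control. HEK293T reporter cells, 16 hr at 37C, then 30 min Amplite at room temperature; ATAD5 induction is measured as luciferase activity.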
% is scaled to controls: 0 for no effect and ±100 for the full control effect.

Compound | activation | Potency
Cc1cc2c(s1)Nc1ccccc1N=C2N1CCN(C)CC1 | 2.07% | –
CCC(=O)c1ccc2c(c1)N(CCCN(C)C)c1ccccc1S2 | -2.16% | –
CC(=O)Oc1cc(C(C)C)c(OCCN(C)C)cc1C | -1.67% [at 39.1 µM] | –
CC(C)=CCCC(C)CCOC=O (stereo not drawn) | -9.84% | –
CC1(C)C(=O)N(Cl)C(=O)N1Br | 1.93% | –
CCN(CC)CC1CCCCN1CC(=O)N1c2ccccc2C(=O)Nc2cccnc21 (stereo not drawn) | 2.84% | –
CC1=C(CC(=O)O)c2cc(F)ccc2/C1=C\c1ccc(S(C)(=O)=O)cc1 | 3.72% | –
Cc1ccc(C)c(N)c1 | 0.421% | –
CC1(O)CSC(C)(O)CS1 (stereo not drawn) | 4.78% | –
CCN(CC)CCOc1ccc(Cc2ccccc2)cc1 | -6.07% | –
CC(C)O | – | inactive
CC1CN(c2ccccc2)NC1=O (stereo not drawn) | 4.85% | –
O=c1[nH]c(=O)n([C@H]2C[C@H](O)[C@@H](CO)O2)cc1C(F)(F)F | 3.97% | –
Cc1c[nH]c(=S)[nH]c1=O | 2.39% | –
O=C(CC(=O)C(F)(F)F)c1ccccc1 | -11.1% [at 95.3 µM] | –
CCCCN1C[C@H](O)[C@@H](O)[C@H](O)[C@H]1CO | 2.46% | –
CC1=NN(c2cc(Cl)c(S(=O)(=O)O)cc2Cl)C(=O)C1N=Nc1ccc(S(=O)(=O)O)cc1 (stereo not drawn) | -0.562% | –
CC(C)(C)C1CCCCC1=O (stereo not drawn) | -2.76% | –
CC1=C2[C@H](/C=C(\C)C(=O)O)CC[C@@H](C)[C@H]2CC1 | -4.77% [at 95.3 µM] | –
CN1C(=O)CC(c2ccccc2)C1=O (stereo not drawn) | -1.05% | –
Clc1cccc(-c2cc(Cl)cc(Cl)c2)c1 | -2.11% | –
CCCCCCCCc1ccc(S(=O)(=O)O)cc1 | 1.99% | –
CCCCCCCCCCCCCCCCOP(=O)([O-])OCC[N+](C)(C)C | -3.64% | –
O=C1CCCCCCCCCCC(=O)OCCO1 | -2.3% | –
CCOC(=O)CS | 3.84% [at 95.3 µM] | –
CCOC(=O)COc1ccc2c(c1)CC(NCC(O)c1cccc(Cl)c1)CC2 (stereo not drawn) | -1.77% | –
CCCCC(=O)O[C@]1(C(=O)CO)[C@H](C)C[C@H]2[C@@H]3CCC4=CC(=O)C=C[C@]4(C)[C@@]3(F)[C@@H](O)C[C@@]21C | -2.38% | –
Oc1ccccc1F | 2.5% | –
O=C1Nc2ccc([N+](=O)[O-])cc2C1=O | 0.315% | –

Assay: qHTS assay for small molecule agonists of the p53 signaling pathway - cell viability (AID 651633); also: nearly all actives have a fitted effect of over 30% in size; also: potency is read from the fitted curve at half-maximal effect;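 as to activity change, negative = cytotoxicity: p53RE-bla HCT reporter cells with a stable beta-lactamase p53 reporter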
Settings: p53RE-bla HCT-116 viability, ATP luminescence, 16 h; series mostly up to 83.3 µM; activity change, negative = cytotoxicity: at the top concentration
In short: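 p53RE-bla cells, seeded at 4,000 per well and rested 5 h at 37 C/5% CO2, received compounds in DMSO for 16 h at 37 C. CellTiter-Glo was then added, and luminescence was read after 30 min at room temperature to gauge cytotoxicity.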

Compound | activity change, negative = cytotoxicity | Potency
NC1=NCC2c3ccccc3Cc3ccccc3N12 (stereo not drawn) | 18.5% | –
Cc1cc2c(s1)Nc1ccccc1N=C2N1CCN(C)CC1 | 33.5% | –
CCC(=O)c1ccc2c(c1)N(CCCN(C)C)c1ccccc1S2 | 17.2% | –
CC(=O)Oc1cc(C(C)C)c(OCCN(C)C)cc1C | 29.9% [at 39.1 µM] | –
CC(C)=CCCC(C)CCOC=O (stereo not drawn) | -15.2% | –
CC1(C)C(=O)N(Cl)C(=O)N1Br | -13% | –
Cc1ccc(C)c(N)c1 | -9.36% | –
CC1(O)CSC(C)(O)CS1 (stereo not drawn) | -15.2% | –
CC1CN(c2ccccc2)NC1=O (stereo not drawn) | 17.8% | –
O=C(CC(=O)C(F)(F)F)c1ccccc1 | -23% [at 95.3 µM] | –
CCCCN1C[C@H](O)[C@@H](O)[C@H](O)[C@H]1CO | 11.7% | –
CCCCCCOc1ccc(N)cc1 | -0.768% | –
CC1=NN(c2cc(Cl)c(S(=O)(=O)O)cc2Cl)C(=O)C1N=Nc1ccc(S(=O)(=O)O)cc1 (stereo not drawn) | 8.71% | –
CC1=C2[C@H](/C=C(\C)C(=O)O)CC[C@@H](C)[C@H]2CC1 | 8.71% [at 95.3 µM] | –
CN1C(=O)CC(c2ccccc2)C1=O (stereo not drawn) | -8.43% | –
O=C(Cl)c1cccc([N+](=O)[O-])c1 | 14.5% | –
C=O | – | inactive
Cc1c(N)cccc1N | -8.31% [at 95.3 µM] | –
COc1ccc(Nc2ccc(OC)cc2)cc1 | 5.58% [at 95.3 µM] | –
CCCCCCCCCCCCCCCCOP(=O)([O-])OCC[N+](C)(C)C | 21.9% | –
CN(CCCN1c2ccccc2CCc2ccccc21)CC(=O)c1ccc(Cl)cc1 | -21% | –
O=C1CCCCCCCCCCC(=O)OCCO1 | – | 54.5 µM (active)
CCOC(=O)CS | 5.97% [at 95.3 µM] | –
O=C1Nc2ccc([N+](=O)[O-])cc2C1=O | 12.2% | –

Assay: qHTS assay for small molecules that induce genotoxicity in human embryonic kidney cells expressing luciferase-tagged ATAD5 - cell viability (AID 651634); also: nearly all actives have a fitted effect of over 25% in size; also: potency is read from the fitted curve at half-maximal effect
Settings: HEK293T ATAD5-luc cells viability, CellTiter-Fluor, 15.5 h; series mostly up to 83.3 µM; activity, negative = cytotoxicity: at the top concentration
In short: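 Here HEK293T cells with the ATAD5 luciferase reporter are incubated with test compounds for 15.5 hr, and cytotoxicity is then gauged by measuring protease activity in live cells using fluorescence.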

Compound | activity, negative = cytotoxicity | Potency
NC1=NCC2c3ccccc3Cc3ccccc3N12 (stereo not drawn) | 3.37% | –
CCC(=O)c1ccc2c(c1)N(CCCN(C)C)c1ccccc1S2 | 8.21% | –
CC(=O)Oc1cc(C(C)C)c(OCCN(C)C)cc1C | 12.4% [at 39.1 µM] | –
CC(C)=CCCC(C)CCOC=O (stereo not drawn) | – | 54.5 µM (active)
CC1(C)C(=O)N(Cl)C(=O)N1Br | 10.5% | –
CCN(CC)CC1CCCCN1CC(=O)N1c2ccccc2C(=O)Nc2cccnc21 (stereo not drawn) | 15.2% | –
CC1=C(CC(=O)O)c2cc(F)ccc2/C1=C\c1ccc(S(C)(=O)=O)cc1 | -15.8% | –
Cc1ccc(C)c(N)c1 | 5.92% | –
CC1(O)CSC(C)(O)CS1 (stereo not drawn) | -13% | –
CCN(CC)CCOc1ccc(Cc2ccccc2)cc1 | 11% | –
CC(C)O | – | inactive
CC1CN(c2ccccc2)NC1=O (stereo not drawn) | 6.76% | –
O=c1[nH]c(=O)n([C@H]2C[C@H](O)[C@@H](CO)O2)cc1C(F)(F)F | -11.8% | –
Cc1c[nH]c(=S)[nH]c1=O | 6.08% | –
CCCCN1C[C@H](O)[C@@H](O)[C@H](O)[C@H]1CO | 14.5% | –
CCCCCCOc1ccc(N)cc1 | -15.7% | –
CC(C)(C)C1CCCCC1=O (stereo not drawn) | 8.18% | –
CC1=C2[C@H](/C=C(\C)C(=O)O)CC[C@@H](C)[C@H]2CC1 | -6.9% [at 95.3 µM] | –
CN1C(=O)CC(c2ccccc2)C1=O (stereo not drawn) | 15.5% | –
Clc1cccc(-c2cc(Cl)cc(Cl)c2)c1 | -15.1% | –
CCCCCCCCc1ccc(S(=O)(=O)O)cc1 | 3.78% | –
C=O | – | inactive
Cc1c(N)cccc1N | -8.07% [at 95.3 µM] | –
CCCCCCCCCCCCCCCCOP(=O)([O-])OCC[N+](C)(C)C | 15.9% | –
CN(CCCN1c2ccccc2CCc2ccccc21)CC(=O)c1ccc(Cl)cc1 | 5.71% | –
O=C1CCCCCCCCCCC(=O)OCCO1 | 5.22% | –
CCOC(=O)CS | -12.3% [at 95.3 µM] | –
CCOC(=O)COc1ccc2c(c1)CC(NCC(O)c1cccc(Cl)c1)CC2 (stereo not drawn) | 3.59% | –
CCCCC(=O)O[C@]1(C(=O)CO)[C@H](C)C[C@H]2[C@@H]3CCC4=CC(=O)C=C[C@]4(C)[C@@]3(F)[C@@H](O)C[C@@]21C | -12.8% | –
Oc1ccccc1F | 11.5% | –
